Inconclusive results are not listed. Entries that show only a call come without a potency. Values without a mark were called inactive. The source made the active and inactive calls. The call rests on the fitted dose curve; in most records, active means well fitted curve in the direction sought with a large enough effect in the repeat runs; inconclusive means weak or mixed curves; inactive means no such curve, though single readings can be large; an effect the other way counts as inactive or inconclusive.
Columns and labels:
[1] = molecular target: Cytochrome P450 2C9 (Homo sapiens) (UniProt P11712); assay: Cytochrome P450 Family 2 Subfamily C Member 9 (CYP2C9) small molecule antagonists: luciferase reporter qHTS assay (AID 1671198); on activity change, negative = inhibition: series mostly up to about 120 µM
Sequence of Cytochrome P450 2C9 (Homo sapiens) (P11712 whole entry, looked up): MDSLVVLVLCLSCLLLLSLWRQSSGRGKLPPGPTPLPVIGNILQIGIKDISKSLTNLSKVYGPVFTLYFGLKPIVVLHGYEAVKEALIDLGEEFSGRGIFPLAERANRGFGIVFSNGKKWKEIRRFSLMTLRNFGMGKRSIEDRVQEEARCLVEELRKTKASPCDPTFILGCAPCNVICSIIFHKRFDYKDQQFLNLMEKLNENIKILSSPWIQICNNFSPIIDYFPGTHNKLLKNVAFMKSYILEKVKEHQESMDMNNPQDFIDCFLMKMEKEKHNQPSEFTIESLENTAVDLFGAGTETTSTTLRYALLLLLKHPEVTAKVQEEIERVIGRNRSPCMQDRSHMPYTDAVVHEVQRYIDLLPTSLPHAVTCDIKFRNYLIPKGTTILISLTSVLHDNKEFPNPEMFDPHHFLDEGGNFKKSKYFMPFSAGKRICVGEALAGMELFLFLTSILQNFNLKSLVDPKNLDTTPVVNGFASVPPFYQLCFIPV
Method in brief: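 CYP2C9 activity was measured with a P450-Glo proluciferin substrate. Enzyme–substrate mix was held with compound for 10 min at room temperature, then NADPH regeneration solution was added for 1 h at 37C. Luciferin product was read as luminescence.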

[2] = molecular target: Cytochrome P450 1A2 (Homo sapiens) (UniProt P05177); assay: Cytochrome P450 Family 1 Subfamily A Member 2 (CYP1A2) small molecule antagonists: luciferase reporter qHTS assay (AID 1671199); on activity change, negative = inhibition: series mostly up to about 120 µM
Sequence of Cytochrome P450 1A2 (Homo sapiens) (P05177 whole entry, looked up): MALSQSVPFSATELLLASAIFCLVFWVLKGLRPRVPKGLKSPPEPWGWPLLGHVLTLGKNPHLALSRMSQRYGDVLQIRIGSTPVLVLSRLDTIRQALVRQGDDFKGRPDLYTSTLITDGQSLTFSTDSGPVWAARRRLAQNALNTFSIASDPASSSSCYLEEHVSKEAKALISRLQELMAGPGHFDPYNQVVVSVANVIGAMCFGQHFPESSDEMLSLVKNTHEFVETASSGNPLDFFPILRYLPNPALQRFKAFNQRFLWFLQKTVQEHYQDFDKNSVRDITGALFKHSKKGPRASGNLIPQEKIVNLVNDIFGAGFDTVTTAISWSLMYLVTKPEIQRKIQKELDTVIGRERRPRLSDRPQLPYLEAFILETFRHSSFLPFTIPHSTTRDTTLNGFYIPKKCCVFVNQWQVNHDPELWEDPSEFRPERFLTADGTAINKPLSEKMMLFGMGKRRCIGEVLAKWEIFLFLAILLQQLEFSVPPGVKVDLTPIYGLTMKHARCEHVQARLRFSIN
Method in brief: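 Human CYP1A2 activity measured with a P450-Glo proluciferin substrate; compounds in DMSO preincubated 10 min at room temperature with enzyme-substrate mix, then NADPH regeneration system added for 1 h. Luciferin detection reagent, 20 min, luminescence read.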

[3] = molecular target: Voltage-gated inwardly rectifying potassium channel KCNH2 (Homo sapiens) (UniProt Q12809); assay: Human Ether-a-go-go-Related Gene (hERG) channel small molecule antagonists: fluorescence cell-based qHTS assay (AID 1671200);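 on activity change, negative = inhibition: hERG-expressing U2OS cells given a thallium stimulus after FluxOR II dye loading; series mostly up to about 77 µM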
Sequence of Voltage-gated inwardly rectifying potassium channel KCNH2 (Homo sapiens) (Q12809 whole entry, looked up): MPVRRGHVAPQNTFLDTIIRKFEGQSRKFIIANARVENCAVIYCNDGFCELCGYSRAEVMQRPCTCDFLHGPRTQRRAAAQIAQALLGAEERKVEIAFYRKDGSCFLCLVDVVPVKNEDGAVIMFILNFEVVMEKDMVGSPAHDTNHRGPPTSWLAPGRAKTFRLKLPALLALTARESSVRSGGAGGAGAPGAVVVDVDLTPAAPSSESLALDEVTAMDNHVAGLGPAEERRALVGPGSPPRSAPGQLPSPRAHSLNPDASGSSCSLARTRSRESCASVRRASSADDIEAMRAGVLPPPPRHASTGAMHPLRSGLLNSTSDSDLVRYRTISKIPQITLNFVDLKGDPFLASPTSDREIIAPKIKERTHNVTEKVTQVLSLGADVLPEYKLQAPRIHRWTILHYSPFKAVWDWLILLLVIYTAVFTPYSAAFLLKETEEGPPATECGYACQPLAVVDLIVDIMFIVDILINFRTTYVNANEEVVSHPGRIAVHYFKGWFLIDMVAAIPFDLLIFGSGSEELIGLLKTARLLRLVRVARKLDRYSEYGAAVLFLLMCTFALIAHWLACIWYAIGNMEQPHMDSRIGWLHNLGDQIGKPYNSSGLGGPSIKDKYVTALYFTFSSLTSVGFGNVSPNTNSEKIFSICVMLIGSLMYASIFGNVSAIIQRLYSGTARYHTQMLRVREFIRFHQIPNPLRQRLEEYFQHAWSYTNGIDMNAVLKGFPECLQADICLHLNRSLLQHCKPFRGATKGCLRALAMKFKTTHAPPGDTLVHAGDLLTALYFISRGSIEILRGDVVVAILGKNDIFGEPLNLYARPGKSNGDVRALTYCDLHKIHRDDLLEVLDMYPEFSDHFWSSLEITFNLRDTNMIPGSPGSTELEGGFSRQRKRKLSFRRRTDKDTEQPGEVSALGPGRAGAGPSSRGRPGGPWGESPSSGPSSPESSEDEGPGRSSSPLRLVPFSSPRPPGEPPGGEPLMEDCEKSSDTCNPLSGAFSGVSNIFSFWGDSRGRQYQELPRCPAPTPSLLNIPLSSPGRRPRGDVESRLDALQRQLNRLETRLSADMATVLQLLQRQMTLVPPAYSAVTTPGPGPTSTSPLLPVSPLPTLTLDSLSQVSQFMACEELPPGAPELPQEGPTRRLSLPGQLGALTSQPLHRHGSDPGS
Method in brief: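 Thallium served as the potassium surrogate; its influx into dye-loaded U2OS cells carrying the channel was measured by fluorescence over 2 min.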

[4] = molecular target: Cytochrome P450 3A4 (Homo sapiens) (UniProt P08684); assay: Cytochrome P450 Family 3 Subfamily A Member 4 (CYP3A4) small molecule antagonists: luciferase reporter qHTS assay (AID 1671201); on activity change, negative = inhibition: series mostly up to about 120 µM
Sequence of Cytochrome P450 3A4 (Homo sapiens) (P08684 whole entry, looked up): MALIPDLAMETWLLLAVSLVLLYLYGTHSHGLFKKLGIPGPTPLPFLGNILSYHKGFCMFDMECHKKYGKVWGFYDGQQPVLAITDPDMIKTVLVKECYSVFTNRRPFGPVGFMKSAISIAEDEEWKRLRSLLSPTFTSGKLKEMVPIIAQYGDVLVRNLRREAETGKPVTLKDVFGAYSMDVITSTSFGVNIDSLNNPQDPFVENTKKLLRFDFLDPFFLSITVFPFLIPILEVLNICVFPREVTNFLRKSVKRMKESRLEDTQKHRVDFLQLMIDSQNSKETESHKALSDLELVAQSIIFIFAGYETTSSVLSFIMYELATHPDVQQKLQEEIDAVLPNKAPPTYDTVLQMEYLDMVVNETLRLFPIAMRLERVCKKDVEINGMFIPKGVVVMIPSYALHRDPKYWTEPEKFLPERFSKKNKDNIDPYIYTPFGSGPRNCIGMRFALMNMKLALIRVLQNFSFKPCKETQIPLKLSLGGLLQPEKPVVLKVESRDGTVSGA
Method in brief: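 Relative luminescence units after 20 min with luciferin detection reagent served as read-out. Beforehand, CYP3A4 turned over a proluciferin substrate for 1 h at room temperature with NADPH regeneration, following 10 min compound preincubation.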
Further: nearly all actives have a fitted effect of over 50% in size.
Potency means the concentration at half of the fitted maximal effect.

Compound	Potency [1]	Potency [2]	Potency [3]	Potency [4]	activity change, negative = inhibition [4]
CC(C)OC(C)C	inactive	inactive	inactive	inactive	–
CCCCN1C[C@H](O)[C@@H](O)[C@H](O)[C@H]1CO	inactive	inactive	inactive	–	–
O=c1[nH]cnc2c1ncn2[C@@H]1O[C@H](CO)[C@@H](O)[C@H]1O	inactive	inactive	inactive	–	–
CCCCCCC	inactive	inactive	inactive	inactive	–
CCCCC(=O)O[C@]1(C(=O)CO)[C@H](C)C[C@H]2[C@@H]3CCC4=CC(=O)C=C[C@]4(C)[C@@]3(F)[C@@H](O)C[C@@]21C	17.4 µM (active)	inactive	inactive	–	–
O=[N+]([O-])c1nccn1CO[C@@H](CO)[C@H](O)CO	inactive	inactive	inactive	inactive	–
O=C(Cl)c1cccc([N+](=O)[O-])c1	inactive	34.6 µM (active)	inactive	inactive	–
Cc1ncc(CO)c(CN)c1O	inactive	inactive	inactive	inactive	–
NC(=O)Cc1cccc(C(=O)c2ccccc2)c1N	inactive	15.5 µM (active)	inactive	inactive	–
CCOC(=O)[C@H](CCc1ccccc1)N[C@@H](C)C(=O)N1Cc2cc(OC)c(OC)cc2C[C@H]1C(=O)O	15.5 µM (active)	inactive	inactive	–	–
Cc1cccc(C)c1NC(=O)CN1CCCCCC1	inactive	inactive	–	inactive	–
CCCCNCCCC	inactive	inactive	–	inactive	–
FC(F)(F)C(F)(F)C(F)(F)C(F)(F)C(F)(F)C(F)(F)C(F)(F)C(F)(F)Br	inactive	inactive	inactive	inactive	–
CC(C)C(=O)OCC(C)(C)C(O)C(C)C (centres undefined)	inactive	–	inactive	–	–
COC(=O)c1ccc2cc(C(=O)OC)ccc2c1	inactive	2.58 µM (active)	–	–	16.2% [at 23.6 µM]
C=C(C)C(=O)OCCOP(=O)(O)O	inactive	inactive	inactive	inactive	–
Cc1c(N)cccc1N	64.7 µM (active)	23 µM (active)	inactive	6.47 µM (active)	–
O=C(O[C@@H](C(=O)O)[C@@H](OC(=O)c1ccccc1)C(=O)O)c1ccccc1	inactive	72.2 µM (active)	inactive	–	–
C=Cc1ccccc1	inactive	inactive	inactive	inactive	–
CCNCCO	inactive	inactive	–	inactive	–
CC(=O)O[C@H]1CC[C@@]2(C)C(=CC[C@@H]3[C@@H]2CC[C@]2(C)C(C(C)=O)=CC[C@@H]32)C1	inactive	inactive	inactive	inactive	–
CCCCc1ccc2nc(NC(=O)OC)[nH]c2c1	inactive	inactive	inactive	–	–
COC(C)CCO (centres undefined)	inactive	inactive	inactive	inactive	–
CN1[C@@H]2CC[C@H]1CC(OC(=O)c1c[nH]c3ccccc13)C2 (some centres undefined)	inactive	inactive	19 µM (active)	inactive	–
CC(=O)N(CC(O)CN(C(C)=O)c1c(I)c(C(=O)NCC(O)CO)c(I)c(C(=O)NCC(O)CO)c1I)c1c(I)c(C(=O)NCC(O)CO)c(I)c(C(=O)NCC(O)CO)c1I (centres undefined)	inactive	inactive	inactive	inactive	–
COC(=O)N[C@H](C(=O)N[C@@H](Cc1ccccc1)[C@@H](O)CN(Cc1ccc(-c2ccccn2)cc1)NC(=O)[C@@H](NC(=O)OC)C(C)(C)C)C(C)(C)C	15.5 µM (active)	inactive	inactive	–	–
CCC/C=C/CO	inactive	inactive	inactive	inactive	–
CC(C)CC(=O)OCc1ccccc1	inactive	inactive	inactive	inactive	–
